# Pf Dd2 growth: blocks in vitro growth of P. falciparum Dd2; P. falciparum Dd2 growth, SYBR Green, 72 h; Potency, µM (titrated, usually from 28.9 µM), without a hit: top-dose activity, negative = inhibition, actives largely listed as inhibitors; hit rate 4.3% among 120,000; AID 1347417; active = well fitted inhibition curve with a large enough effect;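 note: plate controls were DMSO vehicle for no effect and reference drug for full effect; nearly all actives have a fitted effect of over 65% in size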
#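 Infected erythrocytes (Dd2, 0.3% parasitemia, 2.5% hematocrit final) are added to compound in RPMI-1640/Albumax II medium, grown 72 h at 37C in low oxygen, then lysed with saponin/Triton-X containing SYBR Green and read by fluorescence.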
# Active calls of the source: *; i = inactive. This excerpt belongs to a sample that is enriched for hits. Potency is the fitted concentration of half-maximal effect.
SMILES,Pf Dd2 growth
Cc1nc2cccnc2n1CC1CCCN(S(=O)(=O)c2ccc3c(c2)CCC3)C1 (stereo not drawn),-28%
O=C(Nc1nncs1)C1CC(=O)N(c2n[nH]c3cc(Br)ccc23)C1 (stereo not drawn),-26%
O=C(NCc1ccncc1)C1CN(Cc2cccc(Br)c2)CC12CCOCC2 (stereo not drawn),3.5µM*
CCOc1ccc(CN(CCc2ccc3c(c2)OCO3)Cc2cccc(Br)c2)cc1,3%
CN(C(=O)COc1ccc(F)cc1)C1CCc2nn(CC3CC3)c(=O)n2CC1 (stereo not drawn),19%
COCC1CN(C2CCC2)CC12CCN(C(=O)c1nccn1C)CC2 (stereo not drawn),-8%
